# In the library only some 19% were active in any assay of this set; here they are far more common.
# TDP1 cell CPT = DT40-hTDP1 cell growth loss with CPT. Potency, µM (series often up to 46.2 µM), inactives show at the top dose activity change, negative = growth inhibition, usual class: inhibitors. chicken DT40 Tdp1-/-;hTDP1 cells + 20 nM CPT, ATP luminescence, 48 h. AID 686979. 12% of 420,000 active; further: potency means the concentration at half of the fitted maximal effect; on the % scale 0 is the no-effect control and ±100 the full control effect; nearly all actives have a fitted effect of over 55% in size
#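 Chicken DT40 Tdp1-/- cells complemented with human TDP1, 400 cells/well, exposed to compounds plus 20 nM camptothecin for at least 48 h at 37 C; viability read as ATP content by CellTiter-Glo luminescence.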
# TDP1 cell noCPT = qHTS for Inhibitors of human tyrosyl-DNA phosphodiesterase 1 (TDP1): qHTS in cells in absence of CPT. DT40 Tdp1-/- hTDP1 cells, no CPT, ATP luminescence, 48 h. Potency, µM (titrated, usually from 46.2 µM), for the others: at the top dose activity change, negative = growth inhibition, usual class: inhibitors. 15% of 420,000 active. AID 686978, 2013; further: potency means the concentration at half of the fitted maximal effect; on the % scale 0 is the no-effect control and ±100 the full control effect; nearly all actives have a fitted effect of over 55% in size
#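 DT40 Tdp1-/-;hTDP1 cells, no CPT (DMSO vehicle only), 400 cells/well; compounds pin-transferred; ≥48 hr, 37 °C; CellTiter-Glo 30 min RT dark, luminescence read.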
# Chronic BCR inh = inhibitors of chronic active B-cell receptor signaling; ABC-DLBCL IkBa-CBG/CBR reporter, luminescence ratio, 4 h; Potency, µM (series often up to 46.1 µM), inactives show at the highest dose activity change, negative = inhibition, hits mostly inhibitors; 0.05% of 340,000 active; AID 493014; active means well fitted inhibition curve with a large enough effect in the signal ratio, with a control signal flat, not every such curve was filed as active; inconclusive means small, poorly fitted or top-dose-only effect, or effect the other way, or a change in a side signal; the % refers to the signal ratio;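 further: potency means the concentration at half of the fitted maximal effect; plate controls were basal doxycycline-induced cells for no effect and cells given 10 µM MG132 for full effect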
#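 Doxycycline induced both beetle luciferases in TMD8 lymphoma cells; IKK-driven degradation limits the IkappaBalpha-fused green signal, while red luminescence normalises for cell number and nonspecific effects. Compounds tested up to 46 uM, 4 hrs.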
# MCF10A rerep = DNA re-replication induction in MCF 10a cells; MCF 10A DNA re-replication, Hoechst nuclear intensity, 48 h; Potency, µM (titrated, usually from 46.1 µM), inactives show top-dose activity, positive = re-replication, hits mostly activators; 2.9% of 350,000 active; AID 624296; further: potency means the concentration at half of the fitted maximal effect; % of control where 0% means no effect; nearly all actives have a fitted effect of over 50% in size
# IL-1B inflam inh = inflammasome signaling inhibition, IL-1 beta readout | THP-1 LPS/ATP IL-1B secretion, AlphaLISA, 16 h; hits give low values | activity change, % at 57.5 µM | 4.7% of 360,000 active | AID 743279; in the data active means activity change below about -50%; inconclusive means mostly about -30% to -49%; further: on the % scale 0 is the no-effect control and ±100 the full control effect
#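 THP-1 cells pretreated 1 hr with compounds (up to 57.5 uM final), then stimulated with LPS (250 ng/mL final) plus ATP (1.25 mM final); secreted IL-1B measured by AlphaLISA after 16 hr, decreased signal indicating inhibition.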
# SW480 rerep = induces DNA re-replication in SW480 colon adenocarcinoma cells; SW480 DNA re-replication, Hoechst DNA content imaging, 48 h; Potency, µM (doses to about 46.1 µM), inactives show at the highest dose re-replication activation, actives largely listed as activators; 1.8% of 340,000 active; further: potency means the concentration at half of the fitted maximal effect; % of control where 0% means no effect; nearly all actives have a fitted effect of over 55% in size
#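 Readout is total intensity of Hoechst-stained nuclei, excited at 405 nm and collected at 500-530 nm. Compound treatment lasted 48 hr at 37 C in 5% CO2 before staining.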
# Numbers without * were called inactive; i = inactive; ? = inconclusive; · = no result given; [ ] = remark or other dose. Unless noted, the call rests on the fitted dose curve; in most records, active means well fitted curve in the direction sought with a large enough effect; inconclusive means small, poorly fitted or top-dose-only effect, or another doubt; inactive means no such curve, though single readings can be large; an effect the other way counts as inactive or inconclusive.
SMILES,TDP1 cell CPT,TDP1 cell noCPT,Chronic BCR inh,MCF10A rerep,IL-1B inflam inh,SW480 rerep
O=c1c(Cl)c(N/N=C/c2ccc(Br)cc2)cnn1-c1ccccc1,?,?,?,7.1µM*,-14,?
C=CCNC(=S)NNC(=O)c1ccc([N+](=O)[O-])cc1,-16%,-14%,1%,1%,-1,-1%
COc1ccc(C(CCN2CCCCC2)c2c(OC)cc(OC)c3c(-c4ccccc4)cc(=O)oc23)cc1 (stereo not given),21µM*,?,-11%,?,-11,1.6µM*
CCC(C)NCCCCOc1ccc(Cl)cc1C (stereo not given),?,21µM*,?,?,?,?
COc1ccc(CNc2ncnc3c2cnn3-c2ccc(C)c(C)c2)cc1,-12%,-10%,?,·,·,·
COC(=O)c1ccccc1NC(=O)CSc1nnnn1-c1ccc(C)cc1C,?,?,-2%,13µM*,2,?
CCSc1nc(-c2ccccc2F)nc2c1Cc1c(CO)cnc(C)c1O2,-14%,-25%,·,·,·,·
OC(COc1c(F)cc(Br)cc1F)CN1CCc2ccccc2C1 (stereo not given),?,?,-2%,13%,-7,-4%
COc1cc(C(=S)N2CCOCC2)cc(OC)c1OC(=O)c1ccc(F)cc1,?,?,1%,-3%,71,-8%
O=C(CSc1nnnn1-c1ccc(F)cc1)Nc1ccc(N2CCOCC2)c(Cl)c1,15µM*,?,?,4%,?,-12%
Cc1ccc(OCCOc2cccc3ccc(C)nc23)c([N+](=O)[O-])c1,?,16µM*,-6%,0%,24,5%
CC(=O)c1cc(-c2ccc(F)cc2)n(CC(=O)NCc2cccs2)c1C,?,?,0%,1%,2,0%
Fc1ccc(Nc2nc(SCc3ccc(Cl)cc3)nc3ccccc23)cc1,?,-102%,?,·,·,·
Nn1c(SCc2cccc3ccccc23)nnc1-c1ccco1,?,?,3%,11%,-7,-1%
Oc1ccc(Cl)cc1-c1cc(-c2ccco2)[nH]n1,9.2µM*,18µM*,11%,?,47,?
O=C(NC1CCCC1)C(c1ccc(F)cc1)N1CCC(O)(c2ccc(Cl)cc2)CC1 (stereo not given),?,?,·,·,-1,·
COC(=O)c1ccc(NC(=O)CSc2nc(=O)n3cccc(C)c3n2)cc1,18µM*,?,-9%,0%,11,-9%
COc1cccc(/C=N/Nc2ncnc(Cl)c2N)c1O,0.82µM*,0.52µM*,?,?,14,?
Cc1nc2ccc(Cl)cc2c(-c2ccccc2)c1C(=O)N(C)C,-19%,13%,-1%,4%,1,-8%
CCN(CC(=O)Nc1ccc(NC(C)=O)cc1)C(=O)c1cccc(S(=O)(=O)N2CCCC2)c1,4%,-1%,?,3%,16,-30%
CN(CC(=O)Nc1ccc(OC(F)(F)F)cc1)C(=O)/C=C/c1ccco1,?,23µM*,-4%,19%,-21,-2%
CCOc1ccc(NC2=CC(=O)C(=O)c3ccccc32)cc1,2.3µM*,3.3µM*,·,?,-55*,13µM*
COC(=O)c1ccc(/C=C2/SC(=S)N(CCC(=O)N3CCOCC3)C2=O)cc1,16µM*,18µM*,4%,-12%,-11,16%
CCOC(=O)Nc1cccc(OCC(=O)Nc2ccccc2OC)c1,-21%,?,-6%,28%,-12,1%
O=C(CN1C(=O)NC(c2ccccc2)(c2ccccc2)C1=O)NCC(=O)Nc1ccc(F)cc1,?,-28%,?,-4%,-17,-3%
SMILES,TDP1 cell CPT,TDP1 cell noCPT,Chronic BCR inh,MCF10A rerep,IL-1B inflam inh,SW480 rerep
CCN1C(=O)C(O)(C2COC(C)(C)CC2=O)c2ccccc21 (stereo not given),13µM*,8.2µM*,-5%,?,5,-6%
CCC(Cc1ccccc1)NC(=O)Cn1ncc2c3ccccc3n(Cc3ccccc3)c2c1=O (stereo not given),16µM*,16µM*,·,·,·,·
Cc1ccc2[nH]c(C)c(/C=C/c3cc[n+](C)cc3)c2c1,3.3µM*,2.6µM*,?,47%,?,?
O=C(O)CCSc1nc2ccccc2n1Cc1ccccc1,-11%,0%,6%,-1%,40,-2%
CCOC(=O)c1c(Nc2ccc(OC)cc2)nnc(-c2ccccc2)c1-c1ccccc1,23µM*,23µM*,·,·,·,·
Cc1ccc(NC(=O)c2sc(C)nc2C)c(C)c1,-14%,1%,1%,10%,-11,4%
Cc1ccc(NS(=O)(=O)c2ccc(NC(=O)c3ccccc3C(=O)O)cc2)c(C)c1,-1%,-1%,·,2%,-67*,-11%
Cc1ccc(C(=O)Cn2c(=N)n(N)c3ccccc32)cc1,?,?,?,5%,?,-1%
Cc1ccc(C)c(C(C)NC(=O)c2ccc(Br)o2)c1 (stereo not given),?,?,?,2%,-57*,-11%
C=CCSc1nnc(-c2cc3c(C(F)(F)F)nn(C)c3s2)n1C,4%,-9%,1%,9%,-13,-3%
CCc1nnc(SCC(=O)Nc2ccccc2)nc1CC,3%,-7%,0%,-5%,12,8%
CC(=NNC(=S)N1CC2CCC(CC2)C1)c1ccccn1,0.0082µM*,0.018µM*,·,·,41,·
COc1cccc(CSc2nc(-c3ccccc3F)nc3c2Cc2c(CO)cnc(C)c2O3)c1,?,21µM*,·,·,·,·
Cc1ccc2c(C)c(C(=O)N(Cc3ccncc3)CC3CCCO3)oc2c1C (stereo not given),26µM*,21µM*,0%,?,i,?
CCc1ccc(NC(=O)Nc2ccc3c(c2)N(C)C(=O)CS3)cc1,?,?,?,0%,?,0%

# Screens: PubChem BioAssay, National Center for Advancing Translational Sciences (NCATS)
